Screening results as filed in PubChem.
PLC-gamma1 inh = blocks human PLC-gamma1 enzyme activity; AID 720700; purified PLC-gamma1, fluorogenic substrate, fluorescence; inhibition, % at 12.2 µM; P19174; 370,000 compounds, 0.84% hits
HIF act = HIF pathway transcriptional activation; U2OS HRE-luciferase reporter, luminescence; normalized: DMSO 0%, desferrioxamine 100%; activation, % at 7.5 µM (by protocol); 300,000 compounds, 0.32% hits; AID 1910;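 active means mean activation of at least 10% of the iron chelator positive control signal, with at least half of replicates also reaching 10%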
AHR act = activates the human aryl hydrocarbon receptor; P35869; AHR-responsive luciferase reporter cells, luminescence; activation, % at 5 µM; 320,000 compounds, 2.5% hits; AID 2796; in the data active means activation above about 47%;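 further: 0% = vehicle wells and 100% = reference agonist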
Yeast superoxide = yeast age-related superoxide inhibition as caloric restriction mimetic; S. cerevisiae aged cells, superoxide DHE fluorescence; stronger effect = lower value; superoxide response (% of plate mean), % at 10 µM; 330,000 compounds, 0.18% hits; AID 2690;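 active means superoxide response under a set limit, about three screen SD below normal, cut at about 65% in these data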;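 further: yeast aged for seven days with compound at 30 °C before DHE staining; 100% = average MFI of all compound-treated wells on the plate with controls excluded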
PLCb3 inh = blocks human PLC-beta3 enzyme activity. Q01970. Purified PLC-beta3, fluorogenic substrate, fluorescence. inhibition, % at 12.2 µM. 370,000 compounds, 0.18% hits. AID 720704; in the data active means inhibition above about 11%;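 further: 0% = median of compound wells on plate and 100% = full blocker control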
HGIII-sPLA2 inh = Inhibits HGIII-sPLA2 liposome hydrolysis, primary screen; Q9NZ20; inhibition, % at 12.2 µM; AID 743126; QFRET BODIPY PC-A2 liposome hydrolysis, fluorescence; 370,000 compounds, 0.56% hits;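 active means inhibition above mean plus 3 SD of compounds lying within the high and low control bounds, cut at about 19% in these data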;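 further: 0% = median of test compound wells and 100% = no enzyme DMSO wells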
Target sequence (Q9NZ20 whole entry, looked up): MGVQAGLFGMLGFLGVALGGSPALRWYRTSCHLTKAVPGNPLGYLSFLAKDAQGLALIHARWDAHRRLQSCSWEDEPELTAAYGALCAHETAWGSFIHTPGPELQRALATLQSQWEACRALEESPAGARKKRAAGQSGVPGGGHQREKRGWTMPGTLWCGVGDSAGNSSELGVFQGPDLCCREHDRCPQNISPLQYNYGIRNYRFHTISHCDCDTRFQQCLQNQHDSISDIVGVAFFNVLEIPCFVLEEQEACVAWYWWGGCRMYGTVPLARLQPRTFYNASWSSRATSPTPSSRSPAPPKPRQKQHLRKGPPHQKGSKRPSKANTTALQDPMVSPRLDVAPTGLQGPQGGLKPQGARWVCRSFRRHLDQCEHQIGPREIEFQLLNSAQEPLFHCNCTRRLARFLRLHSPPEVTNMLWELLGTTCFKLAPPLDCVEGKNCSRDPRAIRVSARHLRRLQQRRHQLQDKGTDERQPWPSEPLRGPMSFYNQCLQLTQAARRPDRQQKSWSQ
PLCg1 ctr = PLC-gamma1 inhibition, counter-screen for PLC-beta3 hits. shares compounds with PLC-gamma1 inh. purified PLC-gamma1, fluorogenic substrate, fluorescence. inhibition, % at 12.3 µM. 3,300 compounds, 3.1% hits
PLCb3 confirm = confirmation of human PLC-beta3 inhibitors; inhibition, % at 12.3 µM; 3,300 compounds, 1% hits; AID 743261; shares compounds with PLC-gamma1 inh; purified PLC-beta3, fluorogenic substrate fluorescence; in the data active means inhibition above about 11%
Numbers without * were called inactive. In the library only some 3.9% were active in any assay of this set; here they are far more common. Unless noted, no stated cut-off is given here; in the data, active means inhibition above about 9.5%; inactive means the rest.

`CCC(=O)Nc1ccc2c(c1)C(=O)N(C)C2=O` gave PLC-gamma1 inh inactive, HIF act 0, AHR act -3, Yeast superoxide 97, PLCb3 inh inactive and HGIII-sPLA2 inh 5.
CCCCCCC[C@H](N)[C@H](O)C(=O)N(C)[C@@H](CCS(C)=O)C(=O)N[C@@H](Cc1ccc(O)cc1)C(=O)O (stereo not given in full) was read as PLC-gamma1 inh -1, PLCb3 inh 0 and HGIII-sPLA2 inh 5.
`CCOC(=O)C1(CC2CCCCO2)CCN(S(=O)(=O)c2c(C)nn(C)c2C)CC1` (stereo not given) gave PLC-gamma1 inh 13*, HIF act 0, AHR act 2, Yeast superoxide 114, PLCb3 inh 13*, HGIII-sPLA2 inh 2, PLCg1 ctr -6 and PLCb3 confirm -3.
For CC(=O)C1(C(=O)NC2CCCC2)CC(c2ccccc2C(F)(F)F)=NO1 (stereo not given) the results were PLC-gamma1 inh 0, PLCb3 inh 3 and HGIII-sPLA2 inh -7.
COc1ccc(CCCNC(=O)C2Cc3c(-c4cccc(C(C)=O)c4)ccnc3O2)cc1 (stereo not given) was read as PLC-gamma1 inh 1, PLCb3 inh 1 and HGIII-sPLA2 inh -8.
Screening CC(C)(C)OC(=O)C[C@H]1C/C=C\C[C@H](CC(=O)N[C@H](CO)Cc2ccccc2)C(=O)N[C@@H](Cc2ccccc2)COC1=O returned PLC-gamma1 inh 14*, AHR act 0, Yeast superoxide 116, PLCb3 inh 13*, HGIII-sPLA2 inh 2, PLCg1 ctr 1 and PLCb3 confirm 2.
O=C(CCCN1C(=O)c2ccccc2C1=O)Nc1nccs1 was read as PLC-gamma1 inh 14*, HIF act 0, AHR act 4, Yeast superoxide 104, PLCb3 inh 2, HGIII-sPLA2 inh -1, PLCg1 ctr -3 and PLCb3 confirm 1.
C=CCc1cccc(CNc2nc3ccccc3n2CCN2CCOCC2)c1O was read as PLC-gamma1 inh 10*, HIF act -1, AHR act 2, Yeast superoxide 80, PLCb3 inh 14*, HGIII-sPLA2 inh 5, PLCg1 ctr -5 and PLCb3 confirm 1.
For CN(C)c1ccc(C(=O)NCCc2ccccc2-c2ccccc2CCC(=O)NCc2ccccc2)cc1 the results were PLC-gamma1 inh 0, PLCb3 inh 4 and HGIII-sPLA2 inh 3.
`COc1ccc(-n2c(COc3ccccc3)nnc2SCC(=O)Nc2ccc(OCc3ccccc3)cc2)cc1` gave PLC-gamma1 inh 9.6*, PLCb3 inh 0, HGIII-sPLA2 inh 4, PLCg1 ctr 5 and PLCb3 confirm -9.
For COC(=O)C1=C(C)N(C)C(=NCc2ccc(C(F)(F)F)cc2)NC1c1cccc(F)c1 (stereo not given) the results were PLC-gamma1 inh 1, PLCb3 inh 3 and HGIII-sPLA2 inh -12.
Screening Cc1ccc(-c2nc(C3CCCN(S(=O)(=O)c4ccccc4)C3)no2)cc1 (stereo not given) returned PLC-gamma1 inh 3, PLCb3 inh -1 and HGIII-sPLA2 inh -3.
`O=C(NC(=S)N1CCCc2ccccc21)c1ccccc1` gave PLC-gamma1 inh -32, HIF act 0, AHR act 32, Yeast superoxide 94, PLCb3 inh -47 and HGIII-sPLA2 inh 4.
COc1ccc(C#Cc2cccc(-c3nc(C(=O)N4CCN(C)CC4)cc4c3[C@H](CCO)N(S(=O)C(C)(C)C)C4)c2)cc1OC (stereo not given in full) was read as PLC-gamma1 inh -9, PLCb3 inh -14 and HGIII-sPLA2 inh 4.
`O=C(CN1C(=O)NC2(CCCC2)C1=O)N1CCN(S(=O)(=O)c2cc(Cl)ccc2Cl)CC1` gave PLC-gamma1 inh 10*, AHR act 0, Yeast superoxide 97, PLCb3 inh -15, HGIII-sPLA2 inh 10, PLCg1 ctr -4 and PLCb3 confirm -5.
`COc1ccc(OC)c(S(=O)(=O)N2CCCCC2C(=O)N2CCCN(C)CC2)c1` (stereo not given) gave PLC-gamma1 inh 1, PLCb3 inh 3 and HGIII-sPLA2 inh -2.
Cc1cccc(OCC(O)Cn2c(=N)n(Cc3ccccc3)c3ccccc32)c1 (stereo not given) was read as PLC-gamma1 inh 12*, HIF act 0, AHR act 7, Yeast superoxide 92, PLCb3 inh 1, HGIII-sPLA2 inh 9, PLCg1 ctr 0 and PLCb3 confirm -6.
For CC1(c2nnnn2-c2ccc(F)cc2)CCCC(=O)N1CCc1c[nH]c2ccccc12 (stereo not given) the results were PLC-gamma1 inh 7, PLCb3 inh 3 and HGIII-sPLA2 inh -28.
`CCCCCCn1c(=O)n2n(c1=O)C[C@]1(OC(=O)NC3CCCC3)CN(S(=O)(=O)c3ccc(C)cc3)C[C@]1(O)C2` gave PLC-gamma1 inh 11*, PLCb3 inh 1, HGIII-sPLA2 inh -18, PLCg1 ctr -5 and PLCb3 confirm -2.
`Cc1nnc2sc(SCC(=O)N3CCCCC3)nn2c1=O` gave PLC-gamma1 inh 12*, HIF act 0, AHR act 1, Yeast superoxide 119, PLCb3 inh -3, HGIII-sPLA2 inh -1, PLCg1 ctr -7 and PLCb3 confirm -1.
For O=C(NC1CCCCC1)C(c1ccncc1)N(Cc1ccc2c(c1)OCO2)C(=O)c1cnsn1 (stereo not given) the results were PLC-gamma1 inh 6, HIF act 0, AHR act 9, Yeast superoxide 102, PLCb3 inh 11*, HGIII-sPLA2 inh 3, PLCg1 ctr -6 and PLCb3 confirm -3.
`O=C(O)c1cc2c(cc1Cl)N1CCCCCC1=NS2(=O)=O` gave PLC-gamma1 inh 19*, HIF act 0, AHR act 3, Yeast superoxide 76, PLCb3 inh 0, HGIII-sPLA2 inh 8, PLCg1 ctr -6 and PLCb3 confirm -1.
C[C@@H]1CN([C@@H](C)CO)C(=O)CCCn2nncc2CO[C@@H]1CN(C)C(=O)c1ccccc1 was read as PLC-gamma1 inh 2, PLCb3 inh 5 and HGIII-sPLA2 inh 5.
`Cc1cc(Nc2ccc(Cl)cc2)n(-c2cccc(Cl)c2)n1` gave PLC-gamma1 inh 12*, HIF act -1, AHR act 11, Yeast superoxide 84, PLCb3 inh 2, HGIII-sPLA2 inh 2, PLCg1 ctr -7 and PLCb3 confirm -6.
CC(=O)NS(=O)(=O)c1ccc(N=NN2CCOCC2)cc1 was read as PLC-gamma1 inh 9.8*, HIF act 0, AHR act -1, Yeast superoxide 87, PLCb3 inh 11*, HGIII-sPLA2 inh -3, PLCg1 ctr -2 and PLCb3 confirm 0.
O=C(c1ccccc1)N1CCN(C(=O)c2ccc(OC(F)(F)F)cc2)CC1 was read as PLC-gamma1 inh 3, HIF act 0, AHR act 0, Yeast superoxide 98, PLCb3 inh 12*, HGIII-sPLA2 inh 5, PLCg1 ctr -5 and PLCb3 confirm -1.
